High-throughput results from PubChem BioAssay.
WT yeast gro inh: growth inhibition of WT strain, primary screen, mitochondrial fusion inhibitor project, WT and mutant strains, chemical genetic. mitochondrial fusion phenotypic screen. 190,000 compounds, 2.1% hits. AID 1362, 2008. inhibition, % at 10 µM; in the data active = inhibition above about 58%; tested in S. cerevisiae
CHOP inhibitor: inhibitors of CHOP promoter induction, primary screen, cell-based, unfolded protein response, luciferase reporter; AID 2732, 2010; 220,000 compounds, 3.8% hits; inhibition, % at 10 µM; CHO-K1 CHOP-promoter luciferase, tunicamycin-induced, 15-18 h;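 active = compounds that reduced the stress-induced luciferase reporter signal by more than about 70% of percent inhibition, limit read from the data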;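 also: 0% = tunicamycin plus vehicle and 100% = wells without tunicamycin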
L major viab: Leishmania major promastigote growth inhibition, primary screen; AID 1063, 2008; Leishmania major promastigotes, resazurin fluorescence viability; 200,000 compounds, 9% hits; inhibition, % at 10 µM; in the data active = inhibition above about 50%;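 also: promastigotes grown with compound for 44 hours at 28 °C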
Arbovirus anti: antivirals against arbovirus infection, primary screen, cell-based, full library, 10K replicate subset; arbovirus infection cell-based antiviral screen; inhibition, % at 10 µM; 200,000 compounds, 0.37% hits; in the data active = inhibition above about 30%
An asterisk follows results filed as active; · = no result given. Sampled rows, rich in hits. Any-hit rate of the full collection: about 12%.

SMILES	WT yeast gro inh	CHOP inhibitor	L major viab	Arbovirus anti
COc1ccc(S(=O)(=O)NCCC(C)C)cc1C	-8.2	31.5	-6.1	1.4
CN(Cc1ccccc1)c1ncc(C=O)s1	0.6	-2.9	-5.7	0.4
Cc1nc(NC(=O)/C=C/c2ccco2)sc1C	-1.5	-31.0	-6.8	-13.6
COCCCNC(=O)/C(C#N)=C/c1ccc(OCC(=O)O)c(OC)c1	11.2	10.3	-5.5	1.4
Cc1cccc(N(C(=O)c2ccc(CN3CCOCC3)o2)C(C(=O)NC(C)(C)C)c2ccc(F)cc2)c1 (stereo not given)	-4.0	23.4	9.1	-1.1
C/C=C(\C)CN1CCN(c2cc(C)ccc2C)CC1	59.2*	18.9	2.8	-1.1
Cc1ccccc1NS(=O)(=O)c1cc(C(=O)Nc2cccc([N+](=O)[O-])c2)ccc1C	36.4	43.5	72.1*	-15.9
O=C(c1ccccc1SCc1ccccc1)N1CCCCCC1	6.1	9.5	11.4	2.4
O=C1CSCN1c1ccc(Cl)cc1	-2.7	10.3	-5.9	-1.8
Cc1ccnc(NS(=O)(=O)c2ccc(NS(=O)(=O)c3ccccc3)cc2)n1	-4.4	29.3	-3.1	-3.2
O=C(CSc1nc2cccnc2n1Cc1ccccc1)NC1CCCCC1	1.6	11.4	9.0	-7.0
CC(C)(C)NC(=O)CSc1nc2ccc(Nc3nc(N4CCOCC4)nc(N4CCOCC4)n3)cc2s1	49.4	29.3	76.9*	-2.3
COC(=O)c1cc(=O)n(Cc2ccc(F)cc2)c(=Nc2ccccc2)s1	·	-39.5	·	·
Cc1ccc(-c2csc(NC(=O)c3cccc(S(=O)(=O)N4CCN(C)CC4)c3)n2)cc1	6.1	47.0	6.5	35.1*
COc1ccc(C(=O)Nc2ccc(S(=O)(=O)N3CCCCC3)cc2)cc1	0.1	28.6	9.2	-18.2
CN(c1ccccc1)S(=O)(=O)c1ccc(NC(=S)NC(=O)C2CC2)cc1	67.6*	22.7	74.7*	4.5
CCN(CCNC(=O)C1CCN(c2nnc(-n3cccc3)s2)CC1)c1ccccc1	17.2	-2.4	-3.5	-7.9
O=C(NCc1nc2ccccc2[nH]1)C1=C[C@@H](c2ccc(Br)cc2)C[C@@H](OCc2ccc(CO)cc2)O1	16.3	47.0	78.0*	-10.1
Brc1cccc(OCCN2CCCCC2)c1	-8.0	28.1	96.1*	-6.8
Cc1ccnc(NC(=O)CCC(=O)N(CC(=O)NC(C)(C)C)c2ccc(F)c(Cl)c2)c1	-2.5	5.5	0.4	-3.5
O=C(COc1ccccc1F)N1c2ccccc2CCc2ccccc21	-18.6	10.3	23.3	14.6
Cn1c(=O)c2c(nc(N/N=C/c3ccc(OC(=O)c4ccco4)cc3)n2Cc2ccc(F)cc2)n(C)c1=O	12.9	32.3	15.1	-4.6
CCCN(CCC)S(=O)(=O)c1ccc(C(=O)Nc2nc3c(s2)CCc2ccccc2-3)cc1	0.9	77.5*	5.0	-16.9
CC(C)C(=O)Nc1ccc(C(=O)c2ccccc2)cc1	11.9	-1.4	99.0*	-21.1
CCc1ccc(C(=O)NNc2ccc(F)cc2F)cc1	·	-6.8	·	·
SMILES	WT yeast gro inh	CHOP inhibitor	L major viab	Arbovirus anti
Cc1cnccc1CN(C)Cc1cn(C)nc1-c1ccc(Oc2ccccc2)cc1	49.9	20.2	89.0*	0.1
COc1ccc(CCn2c(Br)nc3c2c(=O)[nH]c(=O)n3C)cc1	1.4	-3.5	91.5*	-18.0
CN(Cc1ccno1)C(=O)CC1C(=O)NCCN1CC(c1ccccc1)c1ccccc1 (stereo not given)	6.6	26.8	-2.6	5.3
S=c1[nH]nc(-c2cc(-c3ccccc3)n[nH]2)n1/N=C/c1ccc(Br)s1	·	-138.3	·	·
Cc1ccc(OCC(=O)NCC(=O)Nc2ccc(F)cc2)c([N+](=O)[O-])n1	-4.6	20.4	50.2*	7.1
CCCCCNC(=O)C1CCC(Cn2c(=S)[nH]c3ccccc3c2=O)CC1 (stereo not given)	10.6	27.1	1.9	1.8
O=C/C(=C\Nc1ccc(Br)cc1)c1nc2ccccc2o1	6.0	74.5*	-6.3	-11.1
O=C(O)CC1(CC(=O)Nc2ccc(Oc3cccc(C(F)(F)F)c3)nc2)CCCC1	·	-6.4	·	·
C=CCOC(=O)C1=C[C@@H](c2coc3ccccc3c2=O)C[C@@H](OCc2ccc(CO)cc2)O1	68.1*	10.8	31.9	2.5
Cc1ccc(-c2nn3c(C)nnc3s2)cc1NC(=O)c1ccc(Br)o1	7.3	19.6	-0.2	-5.2
Cn1c(SCC(=O)Nc2ccc(NC(=O)c3cccs3)cc2)nnc1-c1ccncc1	-19.3	15.1	-5.7	6.5
COc1ccc(-c2nnc(NC(=O)c3ccc(S(=O)(=O)N4COCC4(C)C)cc3)o2)cc1	3.7	·	98.7*	-28.4
O=C(N/N=C/c1cccn1-c1ccc([N+](=O)[O-])cc1)c1cccnc1	·	27.6	·	·
Cc1ccc(SCCC(=O)Nc2cccc(N(C)S(C)(=O)=O)c2)cc1	-2.6	-20.5	-1.7	-1.1
CCOC(=O)c1c(NC(=O)CN(CC)CC)sc2c1CCN(C(=O)OCC)C2	8.3	74.6*	8.6	-14.2
COCCNC(=O)/C(C#N)=C/C(C)=C/c1ccccc1	1.2	-11.8	73.5*	-0.5
Cc1ccc(Nc2nc(N)[nH]c(=O)c2N=O)cc1	·	17.7	·	·
C(=N\N1CCN(C2c3ccccc3-c3ccccc32)CC1)/c1ccncc1	68.1*	83.4*	12.6	-0.9
Cc1ccc(C)c(S(=O)(=O)N/N=C/c2cccnc2)c1	-7.1	72.0*	47.9	-4.4
C=CCNC(=O)COc1ccc(Br)cc1Cl	1.2	-19.4	-5.4	0.7
CC(C)(C)C(=O)/C(=C\c1ccc([N+](=O)[O-])cc1)n1cncn1	59.7	·	100.3*	-37.5
O=C(NCCN1CCOCC1)c1ccc(F)cc1	·	27.2	-5.3	2.7
FC(F)Oc1ccccc1/C=N/n1cnc2ccccc21	13.4	12.8	-7.0	11.0
COc1cc(/C=C2\SC(c3ccc(C)cc3)=NC2=O)ccc1O	-1.7	86.2*	99.7*	-7.6
Cc1nc(-c2ccccc2)sc1C1(C)CC(c2ccc(OC(F)(F)F)cc2)=NO1 (stereo not given)	·	9.8	·	·
SMILES	WT yeast gro inh	CHOP inhibitor	L major viab	Arbovirus anti
COc1ccccc1OCCN(C#N)c1nc(N(C)C)nc(N(C)C)n1	13.6	4.0	7.9	2.6
O=S(=O)(c1ccc(NC(=S)NCCC(c2ccccc2)c2ccccc2)cc1)N1CCOCC1	-22.0	52.1	59.9*	-29.6
CC1CCCN(S(=O)(=O)c2ccccc2[N+](=O)[O-])C1 (stereo not given)	14.6	10.1	46.5	1.3
N=c1c2c(-c3ccccc3)c(-c3ccccc3)n(Cc3ccccc3)c2ncn1CCCn1ccnc1	-3.4	-119.5	100.4*	-44.0
O=C(N/N=C\c1c(O)ccc2ccccc12)c1ccc(Cn2cccn2)o1	5.0	47.0	98.5*	-33.2
NC(=O)c1ccc(NC(=O)CCCN2C(=O)c3ccccc3C2=O)cc1	63.2*	19.6	-4.0	0.3
NCCCCNS(=O)(=O)c1cccc2c(Cl)cccc12	·	3.6	·	·
Cc1cccc2cc(C#N)c(NCCNC(=O)NC3CCCCC3)nc12	8.7	72.1*	1.9	-13.1
Cc1ccc2nc3c(c(Nc4ccc5c(c4)OCCO5)c2c1)CCC3	4.2	-0.3	98.4*	-19.7
COCCCNCCOCCOc1c(OC)cccc1OC	-6.6	-33.7	83.0*	0.4
O=C(c1cc(=O)[nH]c2ccccc12)N1CCN(c2ccc([N+](=O)[O-])cc2)CC1	·	13.0	·	·
COc1ccc(C(=O)Nc2ccccc2C(=O)NC(Cc2ccc(O)cc2)C(=O)NNC(=O)c2ccccc2)cc1 (stereo not given)	14.7	-19.2	62.3*	10.7
CCCOc1nc2c(c(=O)n(C)c(=O)n2C)n1Cc1cccc2ccccc12	42.6	65.9	65.0*	3.7
